# IDE exosite FP: insulin-degrading enzyme (human) exo-site inhibition. purified IDE, FL-6b probe fluorescence polarization; stronger effect = lower value. z-score at 20 µM. 17,000 compounds, 6.3% hits. AID 1259349;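 active = z-score of -3 or lower, meaning strong loss of probe binding signal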;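 note: His-tagged human IDE residues 42-1019 made in E. coli with 30 nM FL-6b probe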
# Target sequence (P14735 42-1019 limits assumed): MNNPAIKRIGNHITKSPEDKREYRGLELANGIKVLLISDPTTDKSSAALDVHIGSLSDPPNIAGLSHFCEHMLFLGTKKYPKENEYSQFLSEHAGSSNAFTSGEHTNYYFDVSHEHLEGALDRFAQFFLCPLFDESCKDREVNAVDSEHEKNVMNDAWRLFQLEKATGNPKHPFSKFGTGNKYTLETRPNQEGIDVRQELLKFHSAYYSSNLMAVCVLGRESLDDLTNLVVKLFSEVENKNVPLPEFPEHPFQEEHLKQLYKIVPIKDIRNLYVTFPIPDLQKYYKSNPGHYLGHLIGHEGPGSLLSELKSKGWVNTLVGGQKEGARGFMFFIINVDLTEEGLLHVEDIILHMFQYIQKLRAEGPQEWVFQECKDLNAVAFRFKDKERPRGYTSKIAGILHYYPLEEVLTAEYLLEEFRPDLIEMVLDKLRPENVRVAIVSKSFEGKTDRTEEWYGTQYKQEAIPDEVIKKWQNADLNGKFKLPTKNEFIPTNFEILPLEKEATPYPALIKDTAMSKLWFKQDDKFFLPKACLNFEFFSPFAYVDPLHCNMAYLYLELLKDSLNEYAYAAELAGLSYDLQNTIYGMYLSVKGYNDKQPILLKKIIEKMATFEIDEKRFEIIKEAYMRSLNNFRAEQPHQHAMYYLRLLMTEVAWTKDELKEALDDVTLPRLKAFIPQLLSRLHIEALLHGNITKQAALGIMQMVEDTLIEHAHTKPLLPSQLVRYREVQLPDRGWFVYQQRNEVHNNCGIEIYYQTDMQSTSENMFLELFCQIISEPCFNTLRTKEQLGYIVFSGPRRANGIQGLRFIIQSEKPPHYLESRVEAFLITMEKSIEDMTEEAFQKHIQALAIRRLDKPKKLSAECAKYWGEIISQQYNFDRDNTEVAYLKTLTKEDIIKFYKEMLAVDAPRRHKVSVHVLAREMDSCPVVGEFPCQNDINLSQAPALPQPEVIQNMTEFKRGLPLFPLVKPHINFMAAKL
# * = called active by the depositor; ! = not active in a repeat. This excerpt belongs to a sample that is enriched for hits.
SMILES,IDE exosite FP
O=C(c1ccc2c(c1)OCO2)N1C[C@@H]2N[C@H](C1)C2c1ccc(-c2cncnc2)cc1 (stereo partly drawn),-0.62
O=C(Cc1cccnc1)N1CC2(C1)[C@@H](c1ccccc1)[C@@H](CO)N2C(=O)C1CCOCC1,0.88
O=C(CN1CCOCC1)N1CCCCN2[C@H](CO)[C@@H](c3ccc(/C=C/c4ccccc4)cc3)[C@@H]2C1,-3.7*
COc1ccc(-c2ccc([C@@H]3[C@H]4CN(C(=O)c5ccc(F)cc5)CCCCN4[C@H]3CO)cc2)cc1,1.5
COc1ccc2c3c(n(C)c2c1)[C@@H](CO)N(C(=O)C1CC1)CC31CCN(C(=O)CN(C)C)CC1,-0.44
CNC[C@H]1OCc2cn(nn2)CCCC(=O)N([C@@H](C)CO)C[C@@H]1C,-0.22
CCCNC(=O)N1[C@H](C#N)[C@H](c2ccccc2-c2ccccc2F)[C@@H]1CO,1.4
COCC(=O)N1CCCCN2[C@H](C1)[C@@H](c1ccc(C#Cc3cccnc3)cc1)[C@@H]2CO,-0.14
C[C@H](O)C#Cc1ccc([C@H]2[C@@H](CO)N3CCCCN(C(=O)c4ccc(F)cc4)C[C@@H]23)cc1,0.25
Cc1cccc(-c2ccc([C@H]3[C@H](CO)N4C(=O)CN(C(=O)c5cccnc5)C[C@@H]34)cc2)c1,-9.6*
O=C(C[C@@H]1C=C[C@H](NC(=O)c2ccc3c(c2)OCO3)[C@H](CO)O1)NC1Cc2ccccc2C1,0.46
CCC(=O)N1CC(=O)N2[C@H](CO)[C@H](c3ccc(-c4cccnc4)cc3)[C@H]2C1,-3.1*
Cc1cccc(-c2ccc([C@@H]3[C@@H](CO)N4CCCCN(Cc5cncnc5)C[C@H]34)cc2)c1,-4.6*
O=C(NC1CCCC1)N1CCCCN2[C@H](CO)[C@@H](c3ccc(-c4ccccc4)cc3)[C@H]2C1,1.8
COc1ccc(C#Cc2ccc([C@@H]3[C@@H](CO)N4CCCCN(C(=O)Nc5ccccc5F)C[C@H]34)cc2)cc1,1.8
CC(C)C#Cc1ccc([C@@H]2[C@@H](CO)N3CCCCN(CC4CC4)C[C@@H]23)cc1,0.31
CC(=O)N(C)C[C@@H]1[C@@H](c2ccc(-c3ccccc3)cc2)[C@H](CO)N1C(=O)C1CC1,1.2
COc1ccccc1C#Cc1ccc([C@@H]2[C@@H](C#N)N(C(=O)C3CC3)[C@H]2CO)cc1,-4.2*
CN(C)C(=O)c1ccc(-c2ccc3c(c2)[C@@H]2[C@@H](CCN2C(=O)C2CCCC2)[C@@H](CO)N3C)cc1,1.8
Cn1cnc(S(=O)(=O)N2CCCCN3[C@H](CO)[C@H](c4ccc(-c5cccc(F)c5)cc4)[C@H]3C2)c1,-1.3
O=S(=O)(Cc1ccccc1)N1CCCCN2[C@@H](CO)[C@H](c3ccc(C#Cc4ccccc4)cc3)[C@@H]2C1,2.5
COc1ccccc1C#Cc1ccc([C@@H]2[C@@H](C#N)N(C(=O)C3CC3)[C@@H]2CO)cc1,-6.4*
O=C(c1ccccc1)N1CC(=O)N2[C@H](CO)[C@@H](c3ccc(/C=C/c4ccccc4)cc3)[C@@H]2C1,-1.6
COc1ccc2c3c(n(C)c2c1)[C@H](CO)N(Cc1ccccc1)CC31CN(S(=O)(=O)c2ccc(C)cc2)C1,0.058
O=C(NC[C@H]1[C@@H](c2ccccc2)[C@@H](CO)N1C(=O)Cc1cccnc1)C1CCC1,0.71
SMILES,IDE exosite FP
CCC(=O)NC[C@@H]1[C@@H](c2ccc(-c3ccccc3)cc2)[C@@H](CO)N1C(=O)C1CC1,-2.5
CC(C)NC(=O)Nc1ccc2c(c1)C(=O)N([C@@H](C)CO)C[C@H](C)[C@H](CN(C)C(=O)C1CCCCC1)OCCCC[C@H](C)O2,1.2
O=C1CN(Cc2ccccc2)C[C@H]2[C@@H](c3ccc(-c4ccccc4F)cc3)[C@H](CO)N12,0.25
COc1cccc(-c2ccc([C@@H]3[C@H]4CN(S(=O)(=O)c5cn(C)cn5)CCCCN4[C@H]3CO)cc2)c1,-5.5*
COCC#Cc1ccc([C@H]2[C@H]3CN(S(=O)(=O)c4ccccc4C)CCCCN3[C@H]2CO)cc1,5.4
O=C(c1cnccn1)N1CC(=O)N2[C@@H](CO)[C@H](c3ccc(-c4cccc(F)c4)cc3)[C@@H]2C1,-2.3
CO[C@@H]1CN(C)C(=O)c2ccc(NC(=O)Nc3cc(F)ccc3F)cc2OC[C@H](C)N(C(=O)c2ccccn2)C[C@H]1C,1.6
O=C(C[C@H]1CC[C@H]2[C@@H](COC[C@@H](O)CN2C(=O)c2ccncc2)O1)NCc1cc(F)cc(F)c1,1.8
CN(C)C(=O)c1ccc(-c2ccc([C@@H]3[C@@H](CO)N4C(=O)CN(C(=O)C5CCCCC5)C[C@H]34)cc2)cc1,-1.4
COc1ccccc1-c1ccc([C@@H]2[C@@H](C#N)N(C(=O)c3cccc(F)c3)[C@@H]2CO)cc1,-13*
O=C(CC(F)(F)F)N1C[C@H]2[C@@H](c3ccccc31)[C@@H](CO)N2Cc1cccnc1,2.4
CS(=O)(=O)N1CC(=O)N2[C@@H](CO)[C@@H](c3ccc(C#CC4CCCC4)cc3)[C@@H]2C1,2.1
O=C(C1CCOCC1)N1CC(=O)N2[C@H](C1)[C@@H](c1ccc(C#CCc3ccccc3)cc1)[C@@H]2CO,-0.15
Fc1ccc(-c2ccc(C3[C@@H]4CN(Cc5cccc(F)c5)C[C@H]3N4)cc2)cc1 (stereo partly drawn),3.7
COc1cccc(-c2ccc([C@@H]3[C@@H](CO)N4C(=O)CN(C(=O)c5cccnc5)C[C@@H]34)cc2)c1,-3.7*
CNC(=O)C[C@@H]1CC[C@H]2[C@@H](COc3ccc(NS(=O)(=O)c4ccc(F)cc4)cc3C(=O)N2C)O1,-0.44
COc1ccccc1-c1ccc([C@H]2[C@H](CO)N3CCCCN(C(=O)NC4CCCC4)C[C@@H]23)cc1,-12*
CC(C)NC(=O)NC[C@H]1[C@@H](c2ccccc2)[C@@H](CO)N1C(=O)c1ccccc1,3.7
CC(C)[C@@H]1CC=CC[C@@H](C)Oc2ccccc2C(=O)N(C)[C@H](Cc2ccccc2)C(=O)N1 (mixture of isomers),1.5
CC(C)C#Cc1ccc([C@@H]2[C@@H](C#N)N(C(=O)C3CCOCC3)[C@H]2CO)cc1,1.7
Cc1noc(C)c1NC(=O)Nc1ccc2c(c1)C(=O)N([C@@H](C)CO)C[C@H](C)[C@H](CN(C)Cc1ccc3c(c1)OCO3)OCCCC[C@H](C)O2,2.3
C/C=C/c1ccc([C@H]2[C@@H](CO)N(C(=O)CC)[C@@H]2CN(C(=O)C2CC2)C(C)C)cc1,0.041
O=C(C[C@H]1C=C[C@H](NC(=O)c2cnccn2)[C@H](CO)O1)NCc1ccccc1F,1.9
CN(C)C(=O)c1cccc(-c2ccc([C@H]3[C@@H](CO)N4CCCCN(Cc5cccnc5)C[C@@H]34)cc2)c1,1.8
CC(C)c1cn(CC[C@H]2CC[C@H](NS(=O)(=O)c3ccc(F)cc3)[C@H](CO)O2)nn1,2.6
COCC(=O)N(C)C[C@H]1[C@H](c2ccc(-c3cccnc3)cc2)[C@H](CO)N1C(C)=O,3.4
CCCN(C[C@@H]1[C@@H](c2ccccc2)[C@H](CO)N1C(C)=O)C(=O)NC(C)C,2.7
COc1ccc(C[C@H]2CCn3cc(nn3)COC[C@H](C)NC2=O)cc1,-0.25
O=C(c1cccc(F)c1)N1CC(=O)N2[C@H](CO)[C@H](c3ccc(C#Cc4ccc(F)cc4)cc3)[C@H]2C1,3.9

# From PubChem BioAssay
